# Assay results reported in the supplement of paper PMC8387472.
# Compound: O=c1cc(N2CCOCC2)oc2c(-c3ccc4c(c3)OCCO4)csc12
# Test: fraction of microhomology deletions among edited reads; higher = more MH deletions
# Conditions: mESC; 2uM; 72 h treatment, harvest day 5
row,Target,fraction of microhomology deletions among edited reads
1,"28.0 (DMSO control at this site: 1-bp insertion 0.035, MH deletion 0.77, edited 0.142) TGGTTCTTCCTTTGTAGAGAGTGTTCATCTGGGAATCTGGGACTTGGATGAGACAATCATT",0.818
2,"2.0 (DMSO control at this site: 1-bp insertion 0.364, MH deletion 0.356, edited 0.125) GGTGCCCCCGAGACCTACGCGAACCGAAATCGATGTCCGGTGCGCAAGCAGGGCTGGCGTC",0.419
3,"4.0 (DMSO control at this site: 1-bp insertion 0.146, MH deletion 0.523, edited 0.125) ACGCCTTAGTGCACGAGTGACGGGATAATGTGGTCTCAGGTAATTGATAGGCTTCCAACTT",0.586
4,"31.0 (DMSO control at this site: 1-bp insertion 0.315, MH deletion 0.329, edited 0.026) ACCTCCACAGGCTGGGTGGCCCGGAGGCTGGGCGGCCCGGAGGCTGGGCTGGGCGAGTATC",0.404
5,"29.0 (DMSO control at this site: 1-bp insertion 0.084, MH deletion 0.745, edited 0.133) TTGATGAACTTCCTCTTCTTCTCATGTCTCCGGTCTCCGGTAGGCCACGTGCATGGCCACT",0.735
6,"17.0 (DMSO control at this site: 1-bp insertion 0.112, MH deletion 0.348, edited 0.058) CCATAGCGCGATAAATATGACGGCTCATCCTGTATGACGGCTCATCCTGTATCAACTGTCC",0.342
7,"45.0 (DMSO control at this site: 1-bp insertion 0.017, MH deletion 0.666, edited 0.101) TTACACAGCATGAACTGCTAGGTGATGATGTCAGATTCGGTTTTACTAACTTCTCCAAAAA",0.67
8,"30.0 (DMSO control at this site: 1-bp insertion 0.074, MH deletion 0.67, edited 0.142) GAGCTGGCATGAGTATTTGTGCCACATGGCTCCCACATGGCTCCACATGCAAGTTTGAAAC",0.745
9,"44.0 (DMSO control at this site: 1-bp insertion 0.181, MH deletion 0.512, edited 0.123) ACACATACCTTCTTCGAGGCAGCCAGCATGATGAGACAGGTCTCCCACAAACACATCGTGT",0.537
10,"20.0 (DMSO control at this site: 1-bp insertion 0.349, MH deletion 0.138, edited 0.084) TACAGGTGTAGACTGGTTACGTGGCTGCGGAATTGACTGGTTACGTGGCTGCGGAATTTTG",0.176
11,"43.0 (DMSO control at this site: 1-bp insertion 0.134, MH deletion 0.714, edited 0.104) AGTTTAACTTACTCCGGCCAAAAAAGAACTGCACCTCTGGAGCGGGTTAGTGGTGGTGGTA",0.688
12,"33.0 (DMSO control at this site: 1-bp insertion 0.008, MH deletion 0.771, edited 0.112) CATTAAGAGCAGCTGCCGGCCCCCAAGTGGACAGAGCTGGCCCTGCTGATTCAACAGTGCA",0.737

# Compound: S=c1[nH]cnc2nc[nH]c12 [Mercaptopurine (6-MP)]
# Test: as above
# Conditions: mESC; 2uM; 72 h treatment, harvest day 5
row,Target,fraction of microhomology deletions among edited reads
1,"32.0 (DMSO control at this site: 1-bp insertion 0.03, MH deletion 0.85, edited 0.898) AGAAGTCCAGGATCAGGGGGACTGGGGTCGGGAGGGTGGGGCAGGAAGGAAGCCAGAATCA",0.903
2,"26.0 (DMSO control at this site: 1-bp insertion 0.518, MH deletion 0.262, edited 0.026) AGGGCGCGCCCCACGCACTCTGCGGCAAGTCCCTCTGCGGCAAGTCCTCGGCCCGGAAGAC",0.311
3,"34.0 (DMSO control at this site: 1-bp insertion 0.184, MH deletion 0.385, edited 0.103) ATTATAGGACCCTGAGGGAGCAGAGATGTGGGAATGGGGGCCGAGCCAATTGTGATGTAAG",0.424
4,"18.0 (DMSO control at this site: 1-bp insertion 0.114, MH deletion 0.789, edited 0.094) GCGCAAGTGCATAAGTTTTTCTTAAGGCGTGCCTTTAAGGCGTGCCTTTGTCGGTCCTGGA",0.734
5,"41.0 (DMSO control at this site: 1-bp insertion 0.022, MH deletion 0.754, edited 0.115) AAAGAGACAGCAGGTATGAATCCATCTTCCTGACCCTTGGGACCAGCCGGGGCAGTGAAGC",0.701
6,"47.0 (DMSO control at this site: 1-bp insertion 0.095, MH deletion 0.585, edited 0.118) GAGTGGTCCCGAGCCAGGAACTGTGTGTGTTGCAGGGGGGCAGTAACTCCCCAACTCCCTC",0.46
7,"35.0 (DMSO control at this site: 1-bp insertion 0.01, MH deletion 0.72, edited 0.098) CCACTTTTAGAGAGGGTGAAAATCATCAGTTATCATCAGGGCAACAAATTGCTTTCTCCTA",0.684
8,"16.0 (DMSO control at this site: 1-bp insertion 0.172, MH deletion 0.29, edited 0.05) CGGACTGCACACATGGGTAGGATCGTGCACGCGAGGTAGGATCGTGCACGCGAAGTTATTC",0.314
9,"19.0 (DMSO control at this site: 1-bp insertion 0.121, MH deletion 0.101, edited 0.057) TCTGCAGGGGTCGGAACCCGGGGGCTAGGGCTATCCCGGGGGCTAGGGCTATTAGCGAACC",0.238
10,"22.0 (DMSO control at this site: 1-bp insertion 0.573, MH deletion 0.229, edited 0.045) CTGATGGTTGAAGGATTTAGCCGGGGTCCTAGACGCCGGGGTCCTAGACGAAAGGGCCACG",0.107
11,"38.0 (DMSO control at this site: 1-bp insertion 0.063, MH deletion 0.487, edited 0.17) GGGCTGGGTGCTAAAATGAGGAGCTCCAAGAAGACTGAGGTGAACCTGGAGGCCCCTGAGC",0.474
12,"5.0 (DMSO control at this site: 1-bp insertion 0.214, MH deletion 0.567, edited 0.105) CGCTGACCCGAGACCTACGCGAACCGAAATCGGCGACCGGTGCGCAAGCAGGGCTGGCGTC",0.507
13,"1.0 (DMSO control at this site: 1-bp insertion 0.521, MH deletion 0.323, edited 0.141) GTGTCACAGTGCACGAGTGACGGGATAATGTGCTGACAGGTAATTGATAGGCTTCCAACTT",0.227
14,"0.0 (DMSO control at this site: 1-bp insertion 0.463, MH deletion 0.339, edited 0.14) AGGATTACCGAGACCTACGCGAACCGAAATCGCTGTCCGGTGCGCAAGCAGGGCTGGCGTC",0.288
15,"3.0 (DMSO control at this site: 1-bp insertion 0.109, MH deletion 0.149, edited 0.09) TGCTAGCGCCCCCACAAAGCGGACCAGCCAGCACTATAGGGAATAAGGCCAACTTGCACCC",0.168
16,"7.0 (DMSO control at this site: 1-bp insertion 0.128, MH deletion 0.374, edited 0.098) TACTCAACCGAGACCTACGCGAACCGAAATCGTATGCCGGTGCGCAAGCAGGGCTGGCGTC",0.401
17,"39.0 (DMSO control at this site: 1-bp insertion 0.328, MH deletion 0.371, edited 0.204) CTGCACAGTCACTTAGGATAGGAGAAGATGATGTATAGGGTTTAGTGGGAGATGTTGCAAG",0.356
18,21.0 CGATTGAGAGTCAAACGGGCCAGAAAACTCCGGGAACGGGCCAGAAAACTCCGGGGCATGG,0.16
19,"25.0 (DMSO control at this site: 1-bp insertion 0.017, MH deletion 0.774, edited 0.143) GGGCCTGAATGGTGTGGACATCTACTCGCTGGTGAGCTGGTGACTGAAAACATTCAGTGGC",0.71
20,27.0 CCAGAATTAGAACATATCATCTGGACCCTTTTCCATCTGGACCCTTTTCCAGCACACCCTG,0.197
21,"40.0 (DMSO control at this site: 1-bp insertion 0.072, MH deletion 0.192, edited 0.189) GCGAATCAACTGTTCAACAACAGCAGCAGCCACCTGGAGGACTACAGTGGCCTGTCCGTGT",0.145
22,"42.0 (DMSO control at this site: 1-bp insertion 0.145, MH deletion 0.655, edited 0.132) GGGCTAAACCTATGAGCACAGTAGAACTAAGGGTGGGTGGTGTAGCTAAAGAACTTGACCA",0.589
23,"28.0 (DMSO control at this site: 1-bp insertion 0.035, MH deletion 0.77, edited 0.142) TGGTTCTTCCTTTGTAGAGAGTGTTCATCTGGGAATCTGGGACTTGGATGAGACAATCATT",0.718
24,"2.0 (DMSO control at this site: 1-bp insertion 0.364, MH deletion 0.356, edited 0.125) GGTGCCCCCGAGACCTACGCGAACCGAAATCGATGTCCGGTGCGCAAGCAGGGCTGGCGTC",0.33
25,"4.0 (DMSO control at this site: 1-bp insertion 0.146, MH deletion 0.523, edited 0.125) ACGCCTTAGTGCACGAGTGACGGGATAATGTGGTCTCAGGTAATTGATAGGCTTCCAACTT",0.478
